Laboratory results: PubChem BioAssay (NCATS)
Records with an inconclusive call do not appear. Where a call stands in place of a potency, no number is given. Calls of active or inactive are those of the source. Calls follow the shape of the dose curve; as a rule, active = well fitted cell-killing curve with a large enough effect; inconclusive = small, poorly fitted or top-dose-only effect, or effect the other way; inactive = flat fitted curve, though single readings scatter.

assay: qHTS assay for cell viability of the p53RE-bla HCT-116 cell line (AID 743292); details: p53RE-bla HCT-116 viability, ATP luminescence, 16 h; series mostly up to 95 µM; also: nearly all actives have a fitted effect of over 55% in size
Source text: U.S. Tox21 Program National Center for Advancing Translational Sciences [NCATS] NIH Chemical Genomics Center [NCGC] U.S. Environmental Protection Agency [EPA] National Institutes of Environmental Health Sciences [NIEHS] National Toxicology Program [NTP] U.S. Food and Drug Administration [FDA] Tox21 Assay Overview: The CellTiter-Glo Luminescent Cell Viability Assay (Promega, Madison, WI) is a homogeneous method to determine the number of viable cells in culture based on quantitation of the ATP present, which signals the presence of metabolically active cells. This cell viability assay was used to screen environmental chemicals in the CellSensor p53RE-bla HCT-116 cell line (Invitrogen).
Tox21 Assay Protocol Summary: Cell viability after compound treatment was measured using a luciferase-coupled ATP quantitation assay (CellTiter-Glo viability assay, Promega, Madison, WI) in CellSensor p53RE-bla HCT-116 cell line (Invitrogen). Total intracellular ATP content corresponds to the number of metabolically competent cells after compound treatment. The cells were dispensed at 4,000 cells/5 uL/well in 1,536-well white/solid bottom assay plates using a Flying Reagent Dispenser (Aurora Discovery, San Diego, CA). The cells were incubated for 5 h at 37 C, followed by the addition of 23 nL of compounds dissolved in DMSO, positive controls or DMSO only using a pintool work station (Kalypsys, San Diego, CA). The assay plates were incubated for 16 h at 37 C, followed by the addition of 5 uL/well of CellTiter-Glo reagent. After 30 min incubation at room temperature, the luminescence intensity of the plates was measured using a ViewLux plate reader (PerkinElmer, Shelton, CT).

| SMILES | Potency |
| --- | --- |
| CCCBr | inactive |
| ClCCOCCCl | inactive |
| CCN(CC)CCO | inactive |
| CC(C)C#N | inactive |
| O=[N+]([O-])c1cccc(O)c1 | inactive |
| CC(C)CON=O | inactive |
| CCBr | inactive |
| CC(C)CC(C)N (stereo not given) | inactive |
| COc1ccc(C=O)cc1 | inactive |
| ClCCCCl | inactive |
| CC(C)(C)c1ccccc1O | inactive |
| OC[P+](CO)(CO)CO | inactive |
| COC(=O)c1ccccc1N | inactive |
| c1ccc(NNc2ccccc2)cc1 | inactive |
| C=CC(=O)OCC(C)C | inactive |
| c1ccc2c(c1)CCNC2 | inactive |
| CCCCCCCCCCCOC(=O)c1ccccc1C(=O)OCCCCCCCCCCC | inactive |
| O=S(=O)(Cl)c1ccccc1 | inactive |
| ClC(Cl)c1ccccc1 | inactive |
| N#CCc1ccccc1 | inactive |

| SMILES | Potency |
| --- | --- |
| S=C1NCCN1 | inactive |
| [O-][Cl+2]([O-])O | inactive |
| O=C(Cl)c1ccccc1F | inactive |
| CCCCCOC(=O)c1ccccc1C(=O)OCCCCC | inactive |
| OCCOCCO | inactive |
| O=S(=O)(O)F | inactive |
| Nc1ccc([N+](=O)[O-])cc1N | inactive |
| C/C=C/CC#N | inactive |
| BrCCc1ccccc1 | inactive |
| CCOP(=O)(OCC)OCC | inactive |
| CCC(Cl)[N+](=O)[O-] (stereo not given) | inactive |
| Cc1cccc(C)c1N | inactive |
| Clc1cc(Cl)c(Cl)c(Cl)c1 | inactive |
| c1ccoc1 | inactive |
| Cc1cc(Cl)ccc1O | inactive |
| CC[N+](=O)[O-] | inactive |
| COC(=O)Nc1cccc(OC(=O)Nc2cccc(C)c2)c1 | inactive |
| C=CC#N | inactive |
| ClCCBr | inactive |
| Nc1ccc(Oc2ccc(N)cc2)cc1 | inactive |
